# Source: PubChem BioAssay (EPA / NIEHS)
# Inconclusive results are not listed. Some compounds were tested as several samples or in several runs, with calls that do not always agree. Activity calls are given as the source filed them. How the source made its calls, unless noted: active means hit-call score of the fitted dose curve at least 0.9, where 1 is the maximum; inconclusive means response in the unintended direction; inactive means score below 0.9.
# Columns and labels:
# [1] = molecular target: Steroid hormone receptor ERR1 (Homo sapiens) (UniProt P11474); experiment: ATG_ERRa_TRANS: Attagene TRANS-FACTORIAL HepG2 Assay for human Estrogen-Related Receptor alpha (ERRa) (AID 2282971); details: HepG2 Attagene TRANS reporter, ERRa transactivation
# Steroid hormone receptor ERR1 (Homo sapiens), sequence (P11474 whole entry, looked up, the tested form may be a part): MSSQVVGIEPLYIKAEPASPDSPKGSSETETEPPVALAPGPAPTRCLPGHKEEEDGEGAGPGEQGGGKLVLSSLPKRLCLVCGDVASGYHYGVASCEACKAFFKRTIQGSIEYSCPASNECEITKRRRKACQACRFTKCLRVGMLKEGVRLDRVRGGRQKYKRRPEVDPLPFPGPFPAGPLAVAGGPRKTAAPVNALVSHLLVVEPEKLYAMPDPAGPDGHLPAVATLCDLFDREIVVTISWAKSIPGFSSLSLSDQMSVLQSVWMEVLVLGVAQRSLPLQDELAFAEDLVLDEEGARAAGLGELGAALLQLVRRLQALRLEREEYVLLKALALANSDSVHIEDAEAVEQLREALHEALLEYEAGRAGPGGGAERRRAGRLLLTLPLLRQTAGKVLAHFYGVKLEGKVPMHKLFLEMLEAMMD
# Method in brief: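 Signal gain relative to DMSO for an ERRa-Gal4 chimeric receptor, read as reporter mRNA by RT-PCR/capillary electrophoresis. Human HepG2 liver cells, transient multiplex reporter transfection, 24 h chemical exposure.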
# [2] = ATG_M_19_TRANS: Attagene TRANS-FACTORIAL HepG2 Assay for M19 Transcription Factor (Internal Marker) (AID 2282974); details: HepG2 Attagene TRANS-FACTORIAL M19 internal marker reporter
# Method in brief: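 24 h chemical exposure of transiently transfected HepG2 (MRTU library). RNA → oligo(dT) RT → PCR → 6-FAM labelling → HpaI cut → CE fluorescence. Positive-direction fit vs DMSO baseline; background internal-marker readout.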
# [3] = molecular target: human Peroxisome Proliferator-activated Receptor delta (PPARd), PPARD (gene 5467) (UniProt Q03181); experiment: ATG_PPARd_TRANS: Attagene TRANS-FACTORIAL HepG2 Assay for human Peroxisome Proliferator-activated Receptor delta (PPARd) (AID 2283002)
# human Peroxisome Proliferator-activated Receptor delta (PPARd), PPARD (gene 5467), sequence (Q03181 whole entry, looked up, the tested form may be a part): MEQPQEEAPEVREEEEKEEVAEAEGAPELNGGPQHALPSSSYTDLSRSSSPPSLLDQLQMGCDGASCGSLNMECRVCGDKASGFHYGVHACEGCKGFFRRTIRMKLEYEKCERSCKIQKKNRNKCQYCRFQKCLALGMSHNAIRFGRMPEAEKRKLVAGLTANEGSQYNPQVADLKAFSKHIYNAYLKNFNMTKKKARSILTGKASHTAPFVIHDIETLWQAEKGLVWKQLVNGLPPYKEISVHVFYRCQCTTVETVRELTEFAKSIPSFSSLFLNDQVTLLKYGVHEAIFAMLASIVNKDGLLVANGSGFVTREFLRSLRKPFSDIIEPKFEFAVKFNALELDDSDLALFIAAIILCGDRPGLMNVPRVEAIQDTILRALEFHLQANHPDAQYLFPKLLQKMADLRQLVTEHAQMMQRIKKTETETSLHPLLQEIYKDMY
# Method in brief: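 Multiplexed trans-activation format: HepG2 liver cells expressing exogenous NR-Gal4 chimeras and GAL4-UAS reporters were exposed for 24 h. Reporter mRNA was detected by RT-PCR with capillary electrophoresis fluorescence; activity fitted as gain of signal relative to DMSO.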
# [4] = read-out: Pselectin, SELP (gene 6403); experiment: BSK_4H_Pselectin: BioMAP Diversity Plus: 4H Assay for Pselectin Biomarker Activity (AID 2283026; active means hit-call score of the fitted dose curve at least 0.9, where 1 is the maximum; inactive means score below 0.9); details: primary human endothelial cells (HUVEC); actives raise or lower the signal
# Method in brief: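 Primary human umbilical vein endothelial cells were exposed to test chemical for 24 h, then cell-surface P-selectin was quantified by ELISA. Activity was fitted bidirectionally against DMSO as negative control and baseline.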
# [5] = ATG_ERE_CIS: Attagene CIS-FACTORIAL HepG2 Assay for Estrogen Response Element (ERE) (AID 2282940; active means hit-call score of the fitted dose curve at least 0.9, where 1 is the maximum; inactive means score below 0.9); details: HepG2 ERE cis-reporter, Attagene RNA transcript; actives raise or lower the signal
# Method in brief: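 After 24 h compound treatment, RNA from transfected HepG2 cells was reverse-transcribed, reporter cDNA PCR-amplified, FAM-labelled, HpaI-cut and resolved by capillary electrophoresis. ERE-driven cis reporter transcripts reflect endogenous factors; gain or loss scored against DMSO.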
# [6] = molecular target: Estrogen receptor (Homo sapiens) (UniProt P03372); experiment: ATG_ERa_TRANS: Attagene TRANS-FACTORIAL HepG2 Assay for human Estrogen Receptor alpha (ERa) (AID 2282970); details: HepG2 Attagene TRANS ERa GAL4 reporter, mRNA
# Estrogen receptor (Homo sapiens), sequence (P03372 whole entry, looked up, the tested form may be a part): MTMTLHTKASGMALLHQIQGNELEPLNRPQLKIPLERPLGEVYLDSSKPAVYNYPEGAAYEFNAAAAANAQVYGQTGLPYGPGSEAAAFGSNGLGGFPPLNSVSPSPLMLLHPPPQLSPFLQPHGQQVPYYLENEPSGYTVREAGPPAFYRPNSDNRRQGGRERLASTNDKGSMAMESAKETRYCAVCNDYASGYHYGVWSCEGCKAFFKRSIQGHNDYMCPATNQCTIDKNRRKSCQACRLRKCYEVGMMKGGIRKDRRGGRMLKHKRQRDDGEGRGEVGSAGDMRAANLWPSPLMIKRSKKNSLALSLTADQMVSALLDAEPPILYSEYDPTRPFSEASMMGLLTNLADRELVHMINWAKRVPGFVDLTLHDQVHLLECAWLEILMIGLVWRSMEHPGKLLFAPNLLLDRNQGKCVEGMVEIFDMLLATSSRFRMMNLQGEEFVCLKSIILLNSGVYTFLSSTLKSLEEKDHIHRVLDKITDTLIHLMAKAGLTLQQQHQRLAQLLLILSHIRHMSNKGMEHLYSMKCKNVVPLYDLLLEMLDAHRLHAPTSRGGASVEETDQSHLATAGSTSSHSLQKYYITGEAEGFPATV
# Method in brief: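 Multiplexed cell-based reporter format in HepG2: chimeric ERa-Gal4 protein drives GAL4-UAS reporter transcription. Fluorescent reporter mRNA quantified by capillary electrophoresis 24 hours after dosing; endpoint fitted as signal gain against DMSO.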
# [7] = molecular target: human Retinoic Acid Receptor gamma (RARg), RARG (gene 5916) (UniProt P13631); experiment: ATG_RARg_TRANS: Attagene TRANS-FACTORIAL HepG2 Assay for human Retinoic Acid Receptor gamma (RARg) (AID 2283009)
# human Retinoic Acid Receptor gamma (RARg), RARG (gene 5916), sequence (P13631 whole entry, looked up, the tested form may be a part): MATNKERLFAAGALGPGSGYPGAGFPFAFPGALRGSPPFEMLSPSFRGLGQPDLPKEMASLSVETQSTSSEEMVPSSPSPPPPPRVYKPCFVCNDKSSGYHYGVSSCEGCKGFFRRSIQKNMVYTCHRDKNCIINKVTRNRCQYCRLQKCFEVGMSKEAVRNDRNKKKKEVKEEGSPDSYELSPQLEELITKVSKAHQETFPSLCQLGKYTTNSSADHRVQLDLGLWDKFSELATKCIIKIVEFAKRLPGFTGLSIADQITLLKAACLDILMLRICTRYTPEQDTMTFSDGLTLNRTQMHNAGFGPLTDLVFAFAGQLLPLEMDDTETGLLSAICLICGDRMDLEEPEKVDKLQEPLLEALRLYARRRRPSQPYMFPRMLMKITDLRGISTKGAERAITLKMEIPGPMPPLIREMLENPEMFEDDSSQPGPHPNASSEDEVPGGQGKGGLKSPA
# Method in brief: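 HepG2 cells transiently transfected with multiplexed reporter units expressing chimeric RARg-GAL4 and GAL4-UAS-driven reporters; 24 h compound exposure. Reporter mRNA quantified by RT-PCR with fluorescent labelling and capillary electrophoresis; gain-of-signal fitted relative to DMSO baseline.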
# [8] = molecular target: Estrogen-related receptor gamma (Homo sapiens) (UniProt P62508); experiment: ATG_ERRg_TRANS: Attagene TRANS-FACTORIAL HepG2 Assay for human Estrogen-Related Receptor gamma (ERRg) (AID 2282977); details: HepG2 Attagene TRANS reporter, ERRg transactivation;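 further: hits increase reporter signal over DMSO so potencies reflect activators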
# Estrogen-related receptor gamma (Homo sapiens), sequence (P62508 whole entry, looked up, the tested form may be a part): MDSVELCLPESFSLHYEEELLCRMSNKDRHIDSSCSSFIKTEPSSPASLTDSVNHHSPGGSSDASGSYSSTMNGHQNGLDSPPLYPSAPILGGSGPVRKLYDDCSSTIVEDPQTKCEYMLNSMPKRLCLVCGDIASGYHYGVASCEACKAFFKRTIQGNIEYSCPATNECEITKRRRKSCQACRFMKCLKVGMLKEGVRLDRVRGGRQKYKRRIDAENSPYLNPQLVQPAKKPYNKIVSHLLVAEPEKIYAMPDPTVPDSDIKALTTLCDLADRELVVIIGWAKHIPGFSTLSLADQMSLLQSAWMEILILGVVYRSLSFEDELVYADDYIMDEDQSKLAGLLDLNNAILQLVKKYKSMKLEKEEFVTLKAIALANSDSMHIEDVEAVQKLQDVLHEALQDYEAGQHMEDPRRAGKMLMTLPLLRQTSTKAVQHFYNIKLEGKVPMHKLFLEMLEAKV
# Method in brief: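 HepG2 cells transiently transfected with multiplexed GAL4-UAS reporter units and chimeric NR-Gal4 constructs were exposed to test chemicals for 24 h. Reporter mRNA was measured by RT-PCR, 6-FAM primer extension, HpaI digestion and capillary electrophoresis; gain-of-signal versus DMSO.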
# [9] = molecular target: Bile acid receptor (Homo sapiens) (UniProt Q96RI1); experiment: ATG_FXR_TRANS: Attagene TRANS-FACTORIAL HepG2 Assay for Farnesoid X Receptor (FXR) (AID 2282979); details: HepG2 Attagene TRANS FXR-GAL4 reporter transcription;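 further: hits raise reporter mRNA above DMSO so AC50 marks FXR activation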
# Bile acid receptor (Homo sapiens), sequence (Q96RI1 whole entry, looked up, the tested form may be a part): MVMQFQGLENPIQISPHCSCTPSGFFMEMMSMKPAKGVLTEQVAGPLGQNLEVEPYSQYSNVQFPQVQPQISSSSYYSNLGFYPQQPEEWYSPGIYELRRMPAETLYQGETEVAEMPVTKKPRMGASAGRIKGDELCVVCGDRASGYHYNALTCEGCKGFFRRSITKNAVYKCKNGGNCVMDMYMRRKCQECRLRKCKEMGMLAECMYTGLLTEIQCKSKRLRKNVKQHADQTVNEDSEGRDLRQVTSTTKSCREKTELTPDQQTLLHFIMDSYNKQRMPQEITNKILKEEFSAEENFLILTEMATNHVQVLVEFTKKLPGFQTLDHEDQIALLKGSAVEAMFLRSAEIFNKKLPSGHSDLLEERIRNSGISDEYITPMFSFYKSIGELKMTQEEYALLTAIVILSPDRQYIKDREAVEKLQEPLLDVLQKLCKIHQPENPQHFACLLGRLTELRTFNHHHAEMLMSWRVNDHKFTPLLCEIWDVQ
# Method in brief: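 After 24 h chemical treatment of transfected HepG2 cells, GAL4-UAS reporter transcripts driven by an exogenous FXR-GAL4 fusion were measured by RT-PCR and capillary electrophoresis. Increases over DMSO were fitted.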
# [10] = molecular target: Retinoic acid receptor alpha (Homo sapiens) (UniProt P10276); experiment: ATG_RARa_TRANS: Attagene TRANS-FACTORIAL HepG2 Assay for human Retinoic Acid Receptor alpha (RARa) (AID 2283005)
# Method in brief: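 HepG2 cells transiently transfected with multiple reporter units expressing chimeric RARα-GAL4 fusion, with GAL4-UAS-driven reporters. After 24 h compound exposure, reporter mRNA induction quantified by RT-PCR and capillary electrophoresis with fluorescent labeling; gain-of-signal fitted relative to DMSO control.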
# [11] = molecular target: Estrogen receptor beta (Homo sapiens) (UniProt Q92731); experiment: OT_ER_ERbERb_0480: Odyssey Thera (OT) 8-hour HEK293T Protein-Complementation Assay for Estrogen Receptor-beta/-beta Homodimer (AID 2283357);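 further: active means signal gain over DMSO baseline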
# Estrogen receptor beta (Homo sapiens), sequence (Q92731 whole entry, looked up, the tested form may be a part): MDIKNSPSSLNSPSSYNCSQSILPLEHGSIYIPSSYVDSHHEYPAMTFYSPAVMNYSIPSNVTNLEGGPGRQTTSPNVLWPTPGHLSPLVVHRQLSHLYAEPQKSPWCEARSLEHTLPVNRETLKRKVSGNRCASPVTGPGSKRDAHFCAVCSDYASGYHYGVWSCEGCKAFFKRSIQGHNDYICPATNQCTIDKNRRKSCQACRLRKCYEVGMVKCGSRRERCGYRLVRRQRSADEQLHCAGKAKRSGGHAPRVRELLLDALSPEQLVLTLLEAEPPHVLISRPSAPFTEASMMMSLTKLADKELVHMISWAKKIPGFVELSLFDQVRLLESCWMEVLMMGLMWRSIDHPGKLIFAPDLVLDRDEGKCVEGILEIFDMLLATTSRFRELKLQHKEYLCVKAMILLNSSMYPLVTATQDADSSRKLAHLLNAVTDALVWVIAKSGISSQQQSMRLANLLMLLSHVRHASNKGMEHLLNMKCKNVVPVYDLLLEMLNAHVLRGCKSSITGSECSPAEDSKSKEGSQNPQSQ
# Method in brief: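 Readout: increase in mean fluorescence intensity (nucleus for agonists; nucleus plus cytoplasm for antagonists) relative to DMSO, from a reporter-fragment complementation of human ER-beta LBD homodimer in HEK293T cells dosed 8 hours.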
# [12] = molecular target: Estrogen receptor beta (Homo sapiens) (UniProt Q92731); experiment: OT_ER_ERbERb_1440: Odyssey Thera (OT) 24-hour HEK293T Protein-Complementation Assay for Estrogen Receptor-beta/-beta Homodimer (AID 2283380);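 further: fluorescence gain from ER beta LBD homodimer complementation read by laser scanning cytometry; scored as signal increase over DMSO baseline for both agonists and antagonists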
# Method in brief: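 HEK293T cells stably expressing human ER-beta LBD (aa 310-547) PCA homodimer pair, dosed 24 h; formaldehyde-fixed, Draq5-stained. Readout: increase in nuclear (agonist) or nuclear plus cytoplasmic (antagonist) fluorescence intensity versus DMSO, gain-of-signal fitting.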
# [13] = ACEA_AR_agonist_AUC_viability: ACEA Biosciences xCELLigence Real-Time Cell Analysis on Androgen Receptor Agonism for Viability (AID 2283775)
# Method in brief: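 Read-out is area under the impedance curve at 80 h post-dose in 22Rv1 cells, with DMSO as baseline and signal loss taken as reduced viability. Compounds ran in duplicate from 100 uM final.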
# [14] = ACEA_AR_antagonist_AUC_viability: ACEA Biosciences xCELLigence Real-Time Cell Analysis on Androgen Receptor Antagonism for Viability (AID 2283776);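 further: 22Rv1 human prostate cancer cells growing on impedance electrode plates; area under impedance growth curve at 80 h after dosing as viability; hits lower the growth signal relative to DMSO meaning cytotoxicity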
# Method in brief: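 Impedance read-out (RT-CES): area under growth curve at 80 h post-dose, loss of signal scored vs DMSO baseline. 22Rv1 cells; 8-pt 1:4 series, top 100 uM final, ≤0.5% DMSO; biological duplicate.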
# [15] = CCTE_Harrill_HTTr_CellCount_MCF7: CCTE's Cell Proliferation Assessment for the High-Throughput Transcriptomics (HTTr) Platform, Harrill Lab (AID 2284012);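 further: cells exposed to compound for six hours; intended direction is loss of nuclei count meaning fewer cells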
# Method in brief: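 MCF-7 cells were exposed for 6 h to an eight-point dilution series; Hoechst-labeled nuclei were counted by high content imaging. Curves were fitted bidirectionally against DMSO as negative control and baseline, with signal loss indicating reduced cell count.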
# [16] = molecular target: Retinoic acid receptor RXR-alpha (Homo sapiens) (UniProt P19793); experiment: OT_NURR1_NURR1RXRa_0480: Odyssey Thera (OT) 8-hour HEK293T Protein Complementation Assay for Nurr1/retinoid X receptor (RXR) (AID 2283385)
# Retinoic acid receptor RXR-alpha (Homo sapiens), sequence (P19793 whole entry, looked up, the tested form may be a part): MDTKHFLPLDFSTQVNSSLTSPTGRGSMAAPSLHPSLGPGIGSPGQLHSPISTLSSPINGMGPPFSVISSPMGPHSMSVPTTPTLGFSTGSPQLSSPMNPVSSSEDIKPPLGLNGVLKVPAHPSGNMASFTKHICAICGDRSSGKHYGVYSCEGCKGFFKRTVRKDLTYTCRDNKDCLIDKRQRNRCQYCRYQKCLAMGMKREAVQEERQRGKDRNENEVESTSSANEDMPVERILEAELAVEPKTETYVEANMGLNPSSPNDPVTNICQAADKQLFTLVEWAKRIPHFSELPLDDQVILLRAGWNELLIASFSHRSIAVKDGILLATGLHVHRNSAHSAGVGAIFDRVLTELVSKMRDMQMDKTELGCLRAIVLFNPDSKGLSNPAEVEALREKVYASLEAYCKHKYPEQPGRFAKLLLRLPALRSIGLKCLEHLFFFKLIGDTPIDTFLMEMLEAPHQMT
# Method in brief: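 HEK293T cells expressing Nurr1 and RXRα fused to reporter fragments were dosed with compound for 8 hours. Complex formation was read as fluorescence intensity and analysed as gain of signal against DMSO as baseline.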
# [17] = molecular target: Retinoic acid receptor RXR-alpha (Homo sapiens) (UniProt P19793); experiment: OT_NURR1_NURR1RXRa_1440: Odyssey Thera (OT) 24-hour HEK293T Protein Complementation Assay for Nurr1/retinoid X receptor (RXR) (AID 2283386)
# Method in brief: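 HEK293T cells were dosed with compound and read 24 h later by fluorescence intensity in a protein-fragment complementation format, where Nurr1–RXRα interaction reconstitutes a split reporter. Activity was fitted as gain of signal relative to DMSO baseline.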
# [18] = molecular target: Peroxisome proliferator-activated receptor gamma (Homo sapiens) (UniProt P37231); experiment: OT_PPARg_PPARgSRC1_0480: Odyssey Thera (OT) 8-hour Protein-Complementation Assay for Peroxisome Proliferator-activated Receptor Gamma / SRC-1 Co-activator (AID 2283387);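 further: nuclear to cytoplasmic split Venus YFP fluorescence ratio reporting PPARg SRC-1 interaction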
# Peroxisome proliferator-activated receptor gamma (Homo sapiens), sequence (P37231 whole entry, looked up, the tested form may be a part): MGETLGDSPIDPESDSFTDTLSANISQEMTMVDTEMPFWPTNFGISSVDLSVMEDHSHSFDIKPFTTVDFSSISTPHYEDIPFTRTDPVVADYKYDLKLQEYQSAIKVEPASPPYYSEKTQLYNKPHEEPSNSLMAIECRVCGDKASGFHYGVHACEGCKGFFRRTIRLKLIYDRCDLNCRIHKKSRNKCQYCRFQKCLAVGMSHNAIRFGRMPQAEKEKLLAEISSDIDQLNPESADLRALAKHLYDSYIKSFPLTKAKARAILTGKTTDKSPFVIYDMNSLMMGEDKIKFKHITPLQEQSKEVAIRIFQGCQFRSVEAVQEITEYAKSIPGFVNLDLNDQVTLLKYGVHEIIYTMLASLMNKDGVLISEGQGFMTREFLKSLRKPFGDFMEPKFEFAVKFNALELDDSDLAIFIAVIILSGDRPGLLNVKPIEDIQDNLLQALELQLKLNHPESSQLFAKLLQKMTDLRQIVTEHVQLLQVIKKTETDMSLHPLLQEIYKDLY
# Method in brief: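 Protein-fragment complementation of split Venus YFP reports PPARg/SRC-1 interaction in HEK293T (transfected 48 h before treatment), exposed 8 h. Readout: N/C fluorescence ratio at 488 nm from imaging, Draq5 for segmentation, positive fit relative to DMSO.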
# [19] = molecular target: Peroxisome proliferator-activated receptor gamma (Homo sapiens) (UniProt P37231); experiment: OT_PPARg_PPARgSRC1_1440: Odyssey Thera (OT) 24-hour Protein-Complementation Assay for Peroxisome Proliferator-activated Receptor Gamma/ SRC-1 Co-activator (AID 2283388);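 further: nuclear to cytoplasmic ratio of reconstituted Venus YFP fluorescence in fixed imaged cells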
# Method in brief: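 Cells carrying the PPARg/SRC-1 fragment-complementation reporter receive compound for 24 hours, are fixed and counterstained with Draq5, then imaged. Increased nuclear relative to cytoplasmic YFP fluorescence above DMSO baseline indicates binding activity.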
# [20] = molecular target: human Retinoic Acid Receptor beta (RARb), RARB (gene 5915) (UniProt P10826); experiment: ATG_RARb_TRANS: Attagene TRANS-FACTORIAL HepG2 Assay for human Retinoic Acid Receptor beta (AID 2283004)
# human Retinoic Acid Receptor beta (RARb), RARB (gene 5915), sequence (P10826 whole entry, looked up, the tested form may be a part): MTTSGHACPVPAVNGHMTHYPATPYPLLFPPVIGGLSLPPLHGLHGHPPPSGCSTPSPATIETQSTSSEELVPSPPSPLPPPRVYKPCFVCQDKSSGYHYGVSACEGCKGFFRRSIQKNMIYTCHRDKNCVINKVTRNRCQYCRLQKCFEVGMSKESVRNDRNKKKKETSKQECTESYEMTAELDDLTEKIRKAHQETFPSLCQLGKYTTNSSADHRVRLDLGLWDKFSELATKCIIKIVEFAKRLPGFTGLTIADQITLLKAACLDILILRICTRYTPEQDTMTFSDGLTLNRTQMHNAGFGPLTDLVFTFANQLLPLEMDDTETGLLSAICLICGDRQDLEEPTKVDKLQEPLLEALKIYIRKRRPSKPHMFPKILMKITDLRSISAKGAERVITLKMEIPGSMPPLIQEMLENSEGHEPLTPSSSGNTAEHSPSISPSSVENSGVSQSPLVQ
# Method in brief: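 Fluorescent capillary-electrophoresis detection of GAL4-UAS reporter mRNA defines the endpoint, with induction over DMSO-treated wells scored as activity. Transiently transfected human hepatoma HepG2 cells expressing exogenous NR–Gal4 proteins are exposed to test chemicals for 24 h.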
smiles,measurement,setting,value
CC/C=C\CCCCCO,outcome,[1],inactive
CCCCCCCCCCC1CO1 (stereo unspecified),outcome,[2],inactive
same,outcome,[3],inactive
same,AC50,[4],33.3 µM (active)
COC(OC)C(C)c1ccccc1 (stereo unspecified),outcome,[5],inactive
same,outcome,[6],inactive
C=CN1CCCCCC1=O,outcome,[3],inactive
CN(C)CCC(c1ccc(Cl)cc1)c1ccccn1 (stereo unspecified),AC50,[4],0.502 µM (active)
CCCCCCCC#N,outcome,[1],inactive
same,outcome,[2],inactive
same,outcome,[7],inactive
CC/C=C/CCO,outcome,[8],inactive
same,outcome,[9],inactive
CC(=O)Nc1c(I)c(NC(C)=O)c(I)c(C(=O)O)c1I,outcome,[10],inactive
c1ccc2c(c1)Oc1ccccc1S2,AC50,[5],63.7 µM (active)
same,AC50,[6],27.9 µM (active)
same,outcome,[2],inactive
same,outcome,[3],inactive
O=[N+]([O-])c1ccc2nc[nH]c2c1,outcome,[5],inactive
same,outcome,[6],inactive
same,outcome,[9],inactive
O=C(O)/C=C/C(=O)O,outcome,[11],inactive
same,outcome,[12],inactive
same,outcome,[13],inactive
same,outcome,[14],inactive
same,outcome,[15],inactive
Nc1ccc(S(=O)(=O)Nc2cnc3ccccc3n2)cc1,outcome,[11],inactive
same,outcome,[12],inactive
same,outcome,[16],inactive
same,outcome,[17],inactive
same,outcome,[18],inactive
same,outcome,[19],inactive
c1ccc(CNc2ncnc3nc[nH]c23)cc1,outcome,[9],inactive
same,outcome,[7],inactive
same,outcome,[11],inactive
same,outcome,[12],inactive
same,outcome,[13],inactive
same,outcome,[14],inactive
same,outcome,[15],inactive
CC/C=C\CC1=C(C)CCC1=O,outcome,[2],inactive
same,outcome,[8],inactive
CC(=O)OC(C)(C)Cc1ccccc1,outcome,[2],inactive
same,outcome,[9],inactive
same,outcome,[13],inactive
same,outcome,[14],inactive
CC(C)(Oc1ccc(Cl)cc1)C(=O)O,outcome,[2],inactive
CC(C)CC(=O)CC(C)C,outcome,[8],inactive
same,outcome,[11],inactive
same,outcome,[12],inactive
same,outcome,[17],inactive
Cc1cc(-n2nc3ccc(Cl)cc3n2)c(O)c(C(C)(C)C)c1,outcome,[8],inactive
same,outcome,[9],inactive
same,outcome,[3],inactive
same,outcome,[20],inactive
same,outcome,[4],inactive
Cc1ccccc1S(=O)(=O)O,outcome,[11],inactive
same,outcome,[12],inactive
CC(C)=CCOC(=O)c1ccccc1,outcome,[8],inactive
same,outcome,[3],inactive
O=C(O)c1ccccc1C(=O)O,outcome,[5],inactive
same,outcome,[3],inactive
same,outcome,[20],inactive
same,outcome,[17],inactive
same,outcome,[13],inactive
same,outcome,[14],inactive
O=C(O)c1nc(Cl)c(Cl)c(Cl)c1Cl,outcome,[8],inactive
CCC(C)NC(N)=O (stereo unspecified),outcome,[5],inactive
same,outcome,[6],inactive
CC=CC(=O)O,outcome,[1],inactive
same,outcome,[2],inactive
same,outcome,[8],inactive
same,outcome,[20],inactive
same,outcome,[7],inactive
O=C(O)/C=C\C(=O)O,outcome,[1],inactive
same,outcome,[2],inactive
same,outcome,[8],inactive
same,outcome,[11],inactive
same,outcome,[12],inactive
same,outcome,[16],inactive
same,outcome,[17],inactive
same,outcome,[13],inactive
same,outcome,[15],inactive
C[C@H]1C[C@H]2[C@@H]3CCC4=CC(=O)C=C[C@]4(C)[C@@]3(F)[C@@H](O)C[C@]2(C)[C@@]1(O)C(=O)CO,outcome,[2],inactive
C/C=C(\C)C(=O)OCC/C=C\CC,outcome,[2],inactive
same,outcome,[9],inactive
same,outcome,[20],inactive
same,outcome,[10],inactive
CCC(=O)OCc1ccc(OC)cc1,outcome,[2],inactive
same,outcome,[9],inactive
same,outcome,[3],inactive
same,outcome,[7],inactive
CNC(=C[N+](=O)[O-])NCCSCc1csc(CN(C)C)n1,outcome,[2],inactive
same,outcome,[15],inactive
CN(C)Cc1cc(C(C)(C)C)c(O)c(C(C)(C)C)c1,outcome,[2],inactive
same,outcome,[8],inactive
same,AC50,[4],1.56 µM (active)
same,outcome,[4],inactive
NC(N)=Nc1nc(CSCCC(N)=NS(N)(=O)=O)cs1,AC50,[5],26.1 µM (active)
same,outcome,[6],inactive
same,outcome,[1],inactive
same,outcome,[9],inactive
same,outcome,[15],inactive
O=C(OCc1ccccc1)c1ccccc1,outcome,[1],inactive
same,outcome,[16],inactive
same,outcome,[18],inactive
same,outcome,[19],inactive
